Experimental data: PubChem BioAssay (Tox21)
Records with an inconclusive call do not appear. Active and inactive are the calls of the source. Unless noted, calls come from the whole dose curve.

Columns and labels:
[1] = Nuclear factor erythroid 2-related factor 2/antioxidant responsive element (Nrf2/ARE) small molecule agonists: qHTS cell viability counter screen in human keratinocytes (AID 1919968; active = well fitted curve in the direction sought with a large enough effect in the repeat runs; an effect the other way counts as inactive or inconclusive; note: nearly all actives have a fitted effect of over 55% in size)
In short: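 Seed 1,500 KeratinoSens cells per well, then incubate 5 h at 37 C/5% CO2. Add compounds in DMSO and incubate 23 h. Add CellTiter-Fluor, wait 1 h and read fluorescence.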

[2] = Nuclear factor erythroid 2-related factor 2/antioxidant responsive element (Nrf2/ARE) small molecule agonists: luciferase reporter gene qHTS assay in human keratinocytes (AID 1919969); note: nearly all actives have a fitted effect of over 35% in size
[3] = target: Gonadotropin-releasing hormone receptor (Homo sapiens) (UniProt P30968); test: Human gonadotropin-releasing hormone receptor (GnRHR) small molecule agonists, calcium flux assay in GnRHR-HEK293 cells (AID 1920063); note: nearly all actives have a fitted effect of over 35% in size
In short: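 Cells: HEK293 stably expressing human GnRHR. Steps: overnight (18 h) culture, 1 h calcium dye loading at 37 C, compound addition, kinetic fluorescence read at 480/540 nm. Each compound tested at 15 concentrations in triplicate.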

[4] = target: KiSS-1 receptor (Homo sapiens) (UniProt Q969F8); test: Human kisspeptin (KISS1R) small molecule agonists, calcium flux assay in KISS1R-HEK293 cells (AID 1920064; active = well fitted curve in the direction sought with a large enough effect in the repeat runs; an effect the other way counts as inactive or inconclusive)
In short: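 Cells plated and incubated 18 h; dye added, 1 h at 37 C; compounds in DMSO pinned in; signal read at 480/540 nm every second for 3 min. Each compound tested at 15 concentrations in triplicate.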

[5] = G protein-coupled receptor (GPCR) small molecule agonists, calcium flux assay: HEK293 wild type cell line counter screen (AID 1920065)
In short: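 Counter-screen of the Tox21 10K library for non-specific calcium release: dye-loaded cells received compounds in DMSO and were monitored by kinetic fluorescence (480/540 nm, 3 min). Fifteen concentrations, run in triplicate.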

[6] = p53 small molecule agonists, cell-based qHTS assay with human liver microsomes (AID 1963577);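 note: p53 response element beta-lactamase reporter cells with liver microsomes plus NADPH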
In short: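 HLM-supplemented p53RE-bla reporter assay: 16 h compound exposure at 37 C, microsomes and NADPH each 0.5 mg/mL final, read by fluorescence intensity.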

[7] = p53 small molecule agonists, cell-based qHTS assay with rat liver microsomes (AID 1963578)
In short: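 Quantitative HTS of the Tox21 10K library: p53RE-bla cells, rat liver microsomes plus NADPH at 0.5 mg/mL final each, 16 h at 37 C, beta-lactamase fluorescence detection.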

[8] = p53 small molecule agonists, cell-based qHTS assay with human liver microsomes: qHTS cell viability counter screen (AID 1963579); note: nearly all actives have a fitted effect of over 45% in size
In short: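 Viability of p53RE-bla cells is measured as CellTiter-Glo luminescence following a 16 h, 37 C incubation with compound, liver microsomes from human donors and NADPH.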

[9] = p53 small molecule agonists, cell-based qHTS assay with rat liver microsomes: qHTS cell viability counter screen (AID 1963580); note: nearly all actives have a fitted effect of over 45% in size
In short: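 Viability is assessed in parallel with the p53 reporter read: HCT-116 p53RE-bla cells receive compounds plus rat microsomes and NADPH (0.5 mg/mL final apiece), incubate 16 h at 37 C, and then CellTiter-Glo luminescence is recorded.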

[10] = p53 small molecule agonists, cell-based qHTS assay: qHTS cell viability counter screen (AID 1963581); note: nearly all actives have a fitted effect of over 45% in size
In short: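 Cells: HCT-116 with p53 response element-driven beta-lactamase. Treatment: 16 h, 37 C, compounds in DMSO. Read: CellTiter-Glo luminescence after 30 min RT.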

[11] = p53 small molecule agonists, cell-based qHTS assay (AID 1963582; active = well fitted activation curve with a large enough effect in the signal ratio in the repeat runs, not every such curve was filed as active; the % refers to the signal ratio)
In short: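 Quantitative HTS in p53RE-bla cells: after a 5 h settling period, compounds delivered in DMSO were left on cells for 16 h at 37 C, and reporter induction was measured as fluorescence following 2 h substrate loading.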

[12] = target: 5-hydroxytryptamine receptor 2A (Homo sapiens) (UniProt P28223); test: 5-hydroxytryptamine receptor 2A (HTR2A) small molecule antagonists, cell-based qHTS assay (AID 1963586); note: nearly all actives have a fitted effect of over 45% in size
In short: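 Antagonist-mode intracellular calcium assay: DOI (4 nM) added after 5 min compound pre-incubation at room temperature to dye-loaded HTR2A-CHO cells. Fluorescence followed for 3 min, sampled every second.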

[13] = target: 5-hydroxytryptamine receptor 2A (Homo sapiens) (UniProt P28223); test: 5-hydroxytryptamine receptor 2A (HTR2A) small molecule agonists, cell-based qHTS assay (AID 1963587); note: nearly all actives have a fitted effect of over 30% in size
In short: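 CHO cells stably expressing human HTR2A, plated 18 h, loaded with calcium dye 1 h at 37 C. Agonist mode: compounds added and intracellular calcium fluorescence recorded kinetically for 2 min at 1 sec intervals.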

[14] = target: Muscarinic acetylcholine receptor M1 (Homo sapiens) (UniProt P11229); test: Cholinergic receptor muscarinic 1 (CHRM1) small molecule antagonists, cell-based qHTS assay (AID 1963588); note: nearly all actives have a fitted effect of over 40% in size
In short: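 CHRM1-CHO calcium-flux assay, antagonist mode. Cells were seeded 18 h, dye-loaded 1 h at 37 C and given compound for 5 min at RT, then acetylcholine was added at 50nM. FDSS fluorescence was read 3 min; 15 concentrations, three runs.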

[15] = target: Muscarinic acetylcholine receptor M1 (Homo sapiens) (UniProt P11229); test: Cholinergic receptor muscarinic 1 (CHRM1) small molecule agonists, cell-based qHTS assay (AID 1963589); note: nearly all actives have a fitted effect of over 35% in size
In short: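 Agonist-mode qHTS in CHO cells stably carrying human muscarinic M1. Intracellular calcium is tracked by fluorescence every second after compound transfer; each compound runs at 15 concentrations in three independent runs.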

[16] = cAMP Responsive Elements (CRE) small molecule agonists, cell-based qHTS assay (AID 1963590)
In short: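 Agonist mode qHTS in CRE-bla HEK 293T cells: compounds dosed from DMSO for 3 h at 37 C/5% CO2, followed by LiveBLAzer B/G FRET substrate for 2 h at room temperature.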

[17] = cAMP Responsive Elements (CRE) small molecule antagonists, cell-based qHTS assay (AID 1963591; active = well fitted inhibition curve with a large enough effect in the signal ratio in the repeat runs, not every such curve was filed as active; the % refers to the signal ratio)
In short: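 Antagonist mode: test compounds are co-incubated with the adenylyl cyclase activator NKH477 (0.25 uM final) on CRE-bla HEK293T cells for 3 h at 37 °C, followed by LiveBLAzer substrate loading.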

[18] = target: D(2) dopamine receptor (Homo sapiens) (UniProt P14416); test: Dopamine D2 receptor (DRD2) small molecule agonists, cell-based qHTS assay (AID 1963594); note: nearly all actives have a fitted effect of over 35% in size
In short: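 HEK293 cells stably expressing human DRD2, pre-treated with PDE inhibitor Ro20-1724 (0.1 mM final) and compound 10 min at room temperature, then stimulated with NKH477 (200nM […]) for 30 min. cAMP read by HTRF (665/620 nm).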

[19] = target: D(2) dopamine receptor (Homo sapiens) (UniProt P14416); test: Dopamine D2 receptor (DRD2) small molecule antagonists, cell-based qHTS assay (AID 1963595; active = well fitted inhibition curve with a large enough effect in the signal ratio in the repeat runs, with a control signal flat; the % refers to the signal ratio)
In short: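 Antagonism was scored as restored cAMP in HEK293-DRD2 cells. These cells were stimulated with 200 nM NKH477 and 12 nM quinpirole for 30 min at room temperature, in the presence of 0.1 mM Ro20-1724.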

[20] = target: Beta-2 adrenergic receptor (Homo sapiens) (UniProt P07550); test: Adrenergic beta2 receptor (ADRB2) small molecule antagonists, cell-based qHTS assay (AID 1963592); note: series mostly up to about 92 µM; nearly all actives have a fitted effect of over 50% in size
In short: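 Cells (CHO, stable ADRB2 overexpression) incubated 18-20hr at 37C; compounds added from DMSO; agonist mix (1nM isoproterenol, 100uM IBMX, 25uM Ro-20-1724) added; 0.5hr RT; d2-cAMP and anti-cAMP-cryptate added; 1hr RT; 665/615 nm read.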
% is set by controls: 0 for no effect and ±100 for the full control effect.

Sequence of D(2) dopamine receptor (Homo sapiens) (P14416 whole entry, looked up): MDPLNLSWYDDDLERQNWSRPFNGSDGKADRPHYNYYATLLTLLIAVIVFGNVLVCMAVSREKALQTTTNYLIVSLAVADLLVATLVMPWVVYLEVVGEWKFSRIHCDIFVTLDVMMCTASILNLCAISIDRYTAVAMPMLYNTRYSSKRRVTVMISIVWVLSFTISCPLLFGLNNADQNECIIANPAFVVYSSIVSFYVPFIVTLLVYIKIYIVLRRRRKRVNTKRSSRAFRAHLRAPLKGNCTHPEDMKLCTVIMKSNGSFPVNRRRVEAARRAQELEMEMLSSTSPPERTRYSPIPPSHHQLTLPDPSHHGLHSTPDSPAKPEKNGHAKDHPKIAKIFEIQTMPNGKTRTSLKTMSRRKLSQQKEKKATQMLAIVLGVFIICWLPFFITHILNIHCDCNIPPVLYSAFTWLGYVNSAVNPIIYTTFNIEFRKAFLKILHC
Sequence of Muscarinic acetylcholine receptor M1 (Homo sapiens) (P11229 whole entry, looked up): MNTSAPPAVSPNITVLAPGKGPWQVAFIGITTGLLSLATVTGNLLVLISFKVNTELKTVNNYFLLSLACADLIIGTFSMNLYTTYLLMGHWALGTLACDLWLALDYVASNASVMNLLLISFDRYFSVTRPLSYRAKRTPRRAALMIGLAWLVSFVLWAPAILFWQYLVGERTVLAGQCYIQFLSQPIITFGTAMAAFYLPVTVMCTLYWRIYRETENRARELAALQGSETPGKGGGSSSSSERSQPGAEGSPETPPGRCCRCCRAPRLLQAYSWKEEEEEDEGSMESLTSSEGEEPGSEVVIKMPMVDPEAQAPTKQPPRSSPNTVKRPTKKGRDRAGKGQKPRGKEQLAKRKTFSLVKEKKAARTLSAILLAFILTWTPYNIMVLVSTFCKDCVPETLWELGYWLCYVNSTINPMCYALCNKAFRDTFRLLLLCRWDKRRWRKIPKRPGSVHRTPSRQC
Sequence of KiSS-1 receptor (Homo sapiens) (Q969F8 whole entry, looked up): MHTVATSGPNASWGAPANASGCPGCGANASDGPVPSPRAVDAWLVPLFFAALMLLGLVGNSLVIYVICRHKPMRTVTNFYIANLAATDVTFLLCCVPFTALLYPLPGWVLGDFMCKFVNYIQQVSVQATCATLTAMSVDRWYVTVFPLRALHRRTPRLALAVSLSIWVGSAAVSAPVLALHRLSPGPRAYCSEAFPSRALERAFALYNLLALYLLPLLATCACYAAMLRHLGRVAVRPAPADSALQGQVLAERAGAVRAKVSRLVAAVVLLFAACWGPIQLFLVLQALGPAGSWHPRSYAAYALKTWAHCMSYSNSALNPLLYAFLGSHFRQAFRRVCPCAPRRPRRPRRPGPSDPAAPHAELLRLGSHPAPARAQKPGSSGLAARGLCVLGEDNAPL
Sequence of Gonadotropin-releasing hormone receptor (Homo sapiens) (P30968 whole entry, looked up): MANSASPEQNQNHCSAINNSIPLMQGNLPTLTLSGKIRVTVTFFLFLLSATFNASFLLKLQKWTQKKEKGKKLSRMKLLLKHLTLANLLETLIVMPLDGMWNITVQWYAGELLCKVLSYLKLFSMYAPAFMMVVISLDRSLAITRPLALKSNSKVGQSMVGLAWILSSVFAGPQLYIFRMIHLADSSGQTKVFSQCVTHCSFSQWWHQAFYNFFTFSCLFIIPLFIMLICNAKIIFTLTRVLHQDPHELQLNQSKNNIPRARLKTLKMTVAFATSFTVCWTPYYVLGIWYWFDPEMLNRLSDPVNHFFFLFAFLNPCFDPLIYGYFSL
Sequence of Beta-2 adrenergic receptor (Homo sapiens) (P07550 whole entry, looked up): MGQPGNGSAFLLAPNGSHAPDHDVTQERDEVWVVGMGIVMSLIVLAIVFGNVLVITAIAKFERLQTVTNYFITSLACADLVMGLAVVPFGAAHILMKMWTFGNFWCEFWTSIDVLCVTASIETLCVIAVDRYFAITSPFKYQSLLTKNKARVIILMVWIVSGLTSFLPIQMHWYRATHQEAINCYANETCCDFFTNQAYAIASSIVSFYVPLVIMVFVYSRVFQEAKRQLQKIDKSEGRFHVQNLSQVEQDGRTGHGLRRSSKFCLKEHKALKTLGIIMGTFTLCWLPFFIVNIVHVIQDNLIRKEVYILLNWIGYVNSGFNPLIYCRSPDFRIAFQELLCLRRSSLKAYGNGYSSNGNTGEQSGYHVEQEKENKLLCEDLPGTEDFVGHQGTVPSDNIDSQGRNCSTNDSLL
Sequence of 5-hydroxytryptamine receptor 2A (Homo sapiens) (P28223 whole entry, looked up): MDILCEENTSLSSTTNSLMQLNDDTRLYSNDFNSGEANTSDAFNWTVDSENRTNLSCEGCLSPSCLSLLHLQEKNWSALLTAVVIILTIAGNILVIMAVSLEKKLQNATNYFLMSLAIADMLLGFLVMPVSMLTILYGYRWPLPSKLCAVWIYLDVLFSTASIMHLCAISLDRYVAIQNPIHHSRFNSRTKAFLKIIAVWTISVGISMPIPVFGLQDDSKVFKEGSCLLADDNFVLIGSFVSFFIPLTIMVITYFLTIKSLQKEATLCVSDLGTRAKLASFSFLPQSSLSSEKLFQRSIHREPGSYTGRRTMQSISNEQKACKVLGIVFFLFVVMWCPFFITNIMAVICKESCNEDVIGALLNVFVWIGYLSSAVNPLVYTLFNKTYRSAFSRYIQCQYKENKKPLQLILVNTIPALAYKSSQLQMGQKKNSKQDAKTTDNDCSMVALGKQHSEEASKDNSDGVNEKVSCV

CC(=O)O[C@@H]1C[C@@H]2CC[C@@]1(C)C2(C)C
inactive: Potency [1] | Potency [2] | Potency [3] | Potency [4] | Potency [5] | Potency [6] | Potency [7] | Potency [8] | Potency [9] | Potency [10] | Potency [11] | Potency [12] | Potency [13] | Potency [14] | Potency [15] | Potency [16] | Potency [17] | Potency [18] | Potency [19]

CCCCC1CCC(O)CC1 (configuration not stated)
inactive: Potency [1] | Potency [2] | Potency [3] | Potency [4] | Potency [5] | Potency [6] | Potency [7] | Potency [8] | Potency [9] | Potency [10] | Potency [11] | Potency [12] | Potency [13] | Potency [14] | Potency [15] | Potency [16] | Potency [20] | Potency [18]

O=C(O)c1cc(=O)c2ccccc2o1
inactive: Potency [1] | Potency [2] | Potency [3] | Potency [4] | Potency [5] | Potency [6] | Potency [7] | Potency [8] | Potency [9] | Potency [10] | Potency [11] | Potency [12] | Potency [13] | Potency [14] | Potency [15] | Potency [16] | Potency [20] | Potency [18] | Potency [19]

CCCCCCS
inactive: Potency [1] | Potency [2] | Potency [3] | Potency [4] | Potency [5] | Potency [6] | Potency [7] | Potency [8] | Potency [9] | Potency [10] | Potency [11] | Potency [12] | Potency [13] | Potency [14] | Potency [15] | Potency [16] | Potency [20] | Potency [18] | Potency [19]

COc1ccc(NC(C)=O)cc1
inactive: Potency [1] | Potency [2] | Potency [3] | Potency [4] | Potency [5] | Potency [6] | Potency [7] | Potency [8] | Potency [9] | Potency [10] | Potency [11] | Potency [12] | Potency [13] | Potency [14] | Potency [15] | Potency [16] | Potency [17] | Potency [20] | Potency [19]

CCCC(=O)CC
inactive: Potency [1] | Potency [2] | Potency [3] | Potency [4] | Potency [5] | Potency [6] | Potency [7] | Potency [8] | Potency [9] | Potency [10] | Potency [11] | Potency [12] | Potency [13] | Potency [14] | Potency [15] | Potency [17] | Potency [20] | Potency [18] | Potency [19]

CCCOCCOCCO
inactive: Potency [1] | Potency [2] | Potency [3] | Potency [4] | Potency [5] | Potency [6] | Potency [7] | Potency [8] | Potency [9] | Potency [10] | Potency [11] | Potency [12] | Potency [13] | Potency [14] | Potency [15] | Potency [16] | Potency [20] | Potency [18] | Potency [19]

CC(C)(C)C(=O)C1C(=O)c2ccccc2C1=O
inactive: Potency [1] | Potency [2] | Potency [3] | Potency [4] | Potency [5] | Potency [6] | Potency [7] | Potency [8] | Potency [9] | Potency [10] | Potency [11] | Potency [12] | Potency [13] | Potency [14] | Potency [15] | Potency [16] | Potency [20] | Potency [18] | Potency [19]

C[Si](C)O[Si](C)C
inactive: Potency [1] | Potency [2] | Potency [3] | Potency [4] | Potency [5] | Potency [6] | Potency [7] | Potency [8] | Potency [9] | Potency [10] | Potency [11] | Potency [12] | Potency [13] | Potency [14] | Potency [15] | Potency [16] | Potency [18] | Potency [19]

C=C(C)C(=O)OCCOP(=O)(O)O
inactive: Potency [1] | Potency [2] | Potency [3] | Potency [4] | Potency [5] | Potency [6] | Potency [7] | Potency [8] | Potency [9] | Potency [10] | Potency [11] | Potency [12] | Potency [13] | Potency [14] | Potency [16] | Potency [17] | Potency [20] | Potency [18] | Potency [19]

CC(C)=CCCC(C)O (configuration not stated)
inactive: Potency [1] | Potency [2] | Potency [3] | Potency [4] | Potency [5] | Potency [6] | Potency [7] | Potency [8] | Potency [9] | Potency [10] | Potency [11] | Potency [12] | Potency [13] | Potency [14] | Potency [15] | Potency [17] | Potency [20] | Potency [18] | Potency [19]

CCCCCCCCCCCCCCCCI
inactive: activity change, negative = cytotoxicity [1] 1.33% [at 19 µM] | activity, positive = activation [2] -9.58% [at 19 µM] | activity change [3] 0.684% [at 11.8 µM, stronger effect = higher value] | activation [4] 7.41% [at 15.8 µM] | activation [5] 2.83% [at 11.8 µM] | activation [6] -0.459% [at 13.5 µM] | activation [7] -1.95% [at 13.6 µM] | activity change, negative = cytotoxicity [8] 1.61% [at 13.5 µM] | activity change, negative = cytotoxicity [9] -2.18% [at 13.5 µM] | activity change, negative = cytotoxicity [10] -8.29% [at 13.5 µM] | activation [11] -4.93% [at 13.5 µM] | activity, negative = inhibition [12] -0.251% [at 12.7 µM] | activation [13] -2.69% [at 15.9 µM] | activity, negative = inhibition [14] -11% [at 12.6 µM] | activation [15] 1.29% [at 15.8 µM] | activation [16] -1.28% [at 19 µM] | activity change, negative = inhibition [20] 0.138% [at 19 µM] | activation [18] 2.88% [at 19 µM] | activity change, negative = inhibition [19] -1.21% [at 18.9 µM]

C=C(C)C(=O)OCCCCCCOC(=O)C(=C)C
inactive: Potency [1] | Potency [2] | Potency [3] | Potency [4] | Potency [5] | Potency [6] | Potency [7] | Potency [8] | Potency [9] | Potency [10] | Potency [11] | Potency [12] | Potency [13] | Potency [14] | Potency [15] | Potency [16] | Potency [18] | Potency [19]

Cc1ccc(C(=O)O)cc1
inactive: Potency [1] | Potency [2] | Potency [3] | Potency [4] | Potency [5] | Potency [6] | Potency [7] | Potency [8] | Potency [9] | Potency [10] | Potency [11] | Potency [12] | Potency [13] | Potency [14] | Potency [16] | Potency [17] | Potency [20] | Potency [18]
